Most compounds without a hit are left out; they make up all but 11% or so of the library.
IMPase inh: cell-permeable inhibitors of inositol monophosphatase (IMPase) | P97697 | CHO-M1 cells, IP1 accumulation, HTRF TR-FRET ratio | inhibition (IP1 accumulation), % at 46.1 µM | 120,000 tested, under 10 active | AID 901; active = well fitted curve in the direction sought with a large enough effect in the signal ratio, not every such curve was filed as active; inconclusive = small, poorly fitted or top-dose-only effect, or a change in a side signal; inactive = no such curve, though single readings can be large or run the other way; the % refers to the signal ratio;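 note: cells stimulated with carbachol in lithium chloride buffer; plate controls were DMSO basal wells for no effect and reference inhibitor wells for full effect; higher means more IMPase inhibition seen as more IP1 and lower FRET ratio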
Target sequence (P97697 whole entry, looked up): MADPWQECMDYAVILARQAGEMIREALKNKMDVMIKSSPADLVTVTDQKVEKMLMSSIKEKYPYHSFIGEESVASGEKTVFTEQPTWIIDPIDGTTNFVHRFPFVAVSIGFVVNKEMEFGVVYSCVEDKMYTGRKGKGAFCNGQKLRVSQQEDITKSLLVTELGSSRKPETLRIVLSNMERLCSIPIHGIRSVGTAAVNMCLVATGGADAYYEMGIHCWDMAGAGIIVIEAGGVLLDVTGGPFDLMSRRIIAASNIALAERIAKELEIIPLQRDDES
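In this qHTS, compounds (final up to 46 uM) act on CHO-M1 cells that are then activated through the M1 receptor with carbachol, in pH 7.4 buffer containing 50 mM LiCl, for 30 min. IP1 accumulation is quantified by the IP-One immunoassay.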
PNC inhibitor: blocks assembly of the perinucleolar compartment; PC3M PTB-GFP, PNC prevalence imaging, 16 h; active compounds read low; activity change (PNC), negative = inhibition, % at 10 µM; hit rate 3.1% among 140,000; AID 2417;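 active = readout at or below -70, meaning at least 70% loss of cells showing the perinucleolar compartment, a nuclear body marking cancer cells; inconclusive = readout between -30 and a set limit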;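 note: plate controls were DMSO wells for no effect and camptothecin positive control wells for full effect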
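Read-out is percentage of cells bearing a perinucleolar compartment, from automated 20x imaging of fixed, Hoechst-stained PC3M PTB-GFP cells. Cells were seeded 4 h, then exposed 16 h to compound (23 nl of library stock) in duplicate plates.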
ALDH1A1 inh: blocks purified human ALDH1A1 activity | P00352 | Purified ALDH1A1, NADH fluorescence, propionaldehyde substrate | Potency, µM (titrated, usually from 75.3 µM), inactives show top-dose activity, negative = inhibition, usual class: inhibitors | hit rate 7.3% among 220,000 | AID 1030;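 note: potency is the fitted concentration of half-maximal effect; plate controls were no enzyme wells and a reference inhibitor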
12-hLO inh: 12-hLO (ALOX12) enzyme inhibition; P18054; Potency, µM (series often up to 57.1 µM), without a hit: at the top dose activity change, negative = inhibition, most hits filed as inhibitors; purified 12-hLO, xylenol orange hydroperoxide absorbance; hit rate 0.12% among 150,000; AID 1452; active = well fitted curve in the direction sought with a large enough effect; inconclusive = small, poorly fitted or top-dose-only effect, or another doubt; inactive = no such curve, though single readings can be large; an effect the other way counts as inactive or inconclusive; note: potency is the fitted concentration of half-maximal effect; nearly all actives have a fitted effect of over 55% in size
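Lipoxygenase turnover measured by absorbance at 573 and 405 nm after Fe-XO development. Human 12hLO 150 nM, arachidonate 40 uM, pH 7.0 Hepes buffer with detergent; 15 min compound preincubation, 30 min reaction.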
IMPase Li cell: cell-permeable IMPase inhibitors with lithium potentiation. CHO-M1 cells, IP1 TR-FRET (IP-One), carbachol + lithium. Potency, µM (highest dose often 59.4 µM), without a hit: at the top dose activity, negative = IMPase inhibition, usual class: inhibitors. hit rate 0.35% among 210,000; active = well fitted curve in the direction sought with a large enough effect; inconclusive = small, poorly fitted or top-dose-only effect, or another doubt; inactive = no such curve, though single readings can be large; an effect the other way counts as inactive or inconclusive;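 note: IP1 builds up when IMPase is blocked and the TR-FRET signal falls; potency is the fitted concentration of half-maximal effect; plate controls were basal vehicle for no effect and high inhibitor control for full effect; nearly all actives have a fitted effect of over 50% in size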
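IP1 accumulation measured by competitive TR-FRET in lysed CHO-M1 cells after 30 min compound exposure at 37C, with a small lithium addition to potentiate weak responses. Hill-equation AC50 from ratio and donor-channel data.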
HPGD block: HPGD (human) dehydrogenase inhibition; Potency, µM, for the others: top-dose activity change, negative = inhibition, actives largely listed as inhibitors; AID 894; hit rate 4.3% among 150,000; purified HPGD, NADH fluorescence kinetic, PGE2 substrate; note: potency is the fitted concentration of half-maximal effect
Target sequence (P15428 whole entry, looked up): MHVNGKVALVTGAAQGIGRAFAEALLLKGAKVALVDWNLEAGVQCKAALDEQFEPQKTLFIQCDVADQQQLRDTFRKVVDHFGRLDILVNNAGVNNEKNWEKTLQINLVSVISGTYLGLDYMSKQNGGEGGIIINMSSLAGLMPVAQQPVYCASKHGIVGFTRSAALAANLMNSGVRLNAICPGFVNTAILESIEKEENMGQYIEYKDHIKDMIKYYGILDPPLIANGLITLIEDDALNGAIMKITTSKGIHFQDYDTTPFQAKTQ
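20 nM HPGD preincubated 15 min at room temperature with compound in 50 mM Tris-HCl pH 8, 0.01% Tween 20. Started with 1 mM NAD+ and 30 uM prostaglandin E2; NADH fluorescence (360/450 nm) read 5 times over 30-s intervals, last minus first.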
* hit, by the source's call; [ ] = another dose, or the depositor's remark. Unless noted, calls come from the whole dose curve; as a rule, active = well fitted inhibition curve with a large enough effect (not every such curve was filed as active); inconclusive = small, poorly fitted or top-dose-only effect, or another doubt; inactive = no such curve, though single readings can be large or run the other way. Unless noted, % is set by controls: 0 for no effect and ±100 for the full control effect.

How did CCCCC/C=C\C/C=C\C=C\[C@@H](O)C/C=C\CCCC(=O)O do in these assays?
ALDH1A1 inh: 1%; 12-hLO inh: -2%; IMPase Li cell: -1%; HPGD block: -8%

How did Cc1ccc(-c2nc3ccccc3c(=O)n2NC(=S)N(C)C)cc1 do in these assays?
PNC inhibitor: 34; ALDH1A1 inh: inconclusive; 12-hLO inh: 0%; IMPase Li cell: -1%; HPGD block: 28µM*

Results for Cc1cccc(C(=O)O)c1C[C@H]1NCC[C@H]2c3ccccc3N[C@@H]12 ?
ALDH1A1 inh: inconclusive; 12-hLO inh: 0%[11.4 µM]; IMPase Li cell: 14%; HPGD block: inconclusive

Results for C/C(CCC(C)C)=N\NC(=O)COc1ccccc1-c1ccccc1 ?
ALDH1A1 inh: 7.1µM*; IMPase Li cell: 11%

What do the screens show for `COc1ccc(Oc2ncc3nc(C)c(=O)n(-c4ccc(OC)cc4)c3n2)cc1`?
ALDH1A1 inh: inconclusive; 12-hLO inh: -1%; IMPase Li cell: 0%; HPGD block: -22%

Results for Cc1noc(C)c1-c1cc(N(C)Cc2ccco2)ncn1 ?
ALDH1A1 inh: inconclusive; IMPase Li cell: -4%

Results for Cc1cnc(C(=O)Nc2cccc(-c3nnc4n3CCCCC4)c2)cn1 ?
IMPase inh: 5; PNC inhibitor: 31; ALDH1A1 inh: -1%; 12-hLO inh: 0%; IMPase Li cell: -1%[38.3 µM]; HPGD block: 13µM*

Results for COc1ccccc1-c1ccc2ncnc(NCCN3CCOCC3)c2c1 ?
ALDH1A1 inh: -1%; IMPase Li cell: -3%

What do the screens show for `CCCC(OC(=O)CN1C(=O)COc2ccccc21)C(=O)NC1CCCC1` (stereo unspecified)?
IMPase inh: 4; PNC inhibitor: 194; ALDH1A1 inh: 7%; 12-hLO inh: 1%; IMPase Li cell: 16%; HPGD block: 28µM*

How did O=S(=O)(C/C(=C/CO)S(=O)(=O)c1ccccc1)c1ccccc1 do in these assays?
IMPase inh: 9; PNC inhibitor: -95*; ALDH1A1 inh: 13µM*; 12-hLO inh: -1%; IMPase Li cell: 26%[38.3 µM]; HPGD block: -5%

What do the screens show for `Cc1onc(-c2ccccc2)c1C(=O)Nc1nnc(-c2ccncc2)s1`?
IMPase inh: inconclusive; PNC inhibitor: 4; ALDH1A1 inh: inconclusive; 12-hLO inh: 3%; IMPase Li cell: -29%[38.3 µM]; HPGD block: inconclusive

How did Cc1ccc(N2CC(C(=O)N/N=C/c3cccc([N+](=O)[O-])c3)CC2=O)cc1 (stereo unspecified) do in these assays?
IMPase inh: inconclusive; PNC inhibitor: -83*; ALDH1A1 inh: -14%; 12-hLO inh: 1%; IMPase Li cell: 5%[38.3 µM]; HPGD block: -18%

Results for CC(=NCCN1CCN(C(C)=C2C(=O)c3ccccc3C2=O)CC1)C1=C(O)CC(C)(C)CC1=O ?
PNC inhibitor: inconclusive; ALDH1A1 inh: inconclusive; 12-hLO inh: 3%; IMPase Li cell: 4%; HPGD block: -7%

How did COC(=O)CN1C(=S)N(c2ccc(OC)cc2)C(=O)/C1=C/c1ccc(OC)cc1 do in these assays?
ALDH1A1 inh: 4%; IMPase Li cell: 4%

How did O[C@@H](c1cc(-c2ccc(Cl)cc2)nc2ccccc12)C1CCCCN1 (stereo partly specified) do in these assays?
ALDH1A1 inh: 3%[13.5 µM]; IMPase Li cell: -4%; HPGD block: -5%

Results for COC(=O)C1CC1C(NC(=O)[C@H]1CCCCN1)c1ccccc1 (stereo partly specified) ?
ALDH1A1 inh: -10%; 12-hLO inh: 2%; IMPase Li cell: 1%; HPGD block: 0%

How did Cc1cc(C)n2ncc(C(=O)O)c2n1 do in these assays?
ALDH1A1 inh: 2%; IMPase Li cell: 4%

What do the screens show for `COc1ccc(C(C)=O)cc1CSc1nnc(Nc2ccc(C)cc2)s1`?
PNC inhibitor: -113*; ALDH1A1 inh: inconclusive; 12-hLO inh: -4%; IMPase Li cell: 4%; HPGD block: inconclusive

What do the screens show for `CC1(C)CC(=O)C(=Cc2cn(CCC#N)nc2-c2ccc(F)cc2)C(=O)C1`?
PNC inhibitor: inconclusive; ALDH1A1 inh: -1%; 12-hLO inh: -5%; IMPase Li cell: -9%; HPGD block: 20µM*

What do the screens show for `COc1ccc(CN(C(=O)Cc2c[nH]c3ccccc23)C(C(=O)NC2CCCCC2)c2ccc(C)o2)cc1` (stereo unspecified)?
IMPase inh: -1; PNC inhibitor: inconclusive; ALDH1A1 inh: 6.3µM*; 12-hLO inh: -10%; IMPase Li cell: 14%; HPGD block: -18%

Results for COCCn1c(SCc2cc(C(C)=O)ccc2OC)nc2cc(Cl)ccc2c1=O ?
PNC inhibitor: -17; ALDH1A1 inh: 18µM*; 12-hLO inh: 0%; IMPase Li cell: 16%; HPGD block: -3%

Results for O=C(/C=C/c1ccc(Cl)cc1)NC(=S)Nc1ccc(NC(=O)c2ccco2)cc1 ?
IMPase inh: -6; PNC inhibitor: -112*; ALDH1A1 inh: 15%; 12-hLO inh: -3%; IMPase Li cell: 4%; HPGD block: -12%

Results for CCCCNC(=S)N/N=C1\C(=O)c2cccc3cccc1c23 ?
IMPase inh: -12; PNC inhibitor: 21; ALDH1A1 inh: 13µM*; 12-hLO inh: -1%; IMPase Li cell: 32%[38.3 µM]; HPGD block: -6%

What do the screens show for `Cc1cc(C)nc(SCCN2CCOCC2)n1`?
IMPase inh: 3; PNC inhibitor: 13; ALDH1A1 inh: 11%; 12-hLO inh: 7%; IMPase Li cell: 61%[38.3 µM]; HPGD block: -6%

How did CSc1cccc(-n2c(C)cc(C(N)=O)c2C)c1 do in these assays?
IMPase inh: 12; PNC inhibitor: -14; ALDH1A1 inh: 6%; 12-hLO inh: 3%; IMPase Li cell: 1%[38.3 µM]; HPGD block: 4.5µM*

What do the screens show for `COc1ccc(NC(=O)N2CCc3nc(COc4ccccc4)c4c(c3C2)CO[C@@H](C)C4)cc1`?
ALDH1A1 inh: 22%[13.5 µM]; 12-hLO inh: 0%[11.4 µM]; IMPase Li cell: -12%; HPGD block: -5%

Results for S=c1[nH]nc(-c2ccc(Cl)cc2)n1-c1ccc2c(c1)OCCO2 ?
PNC inhibitor: -15; ALDH1A1 inh: inconclusive; 12-hLO inh: -3%; IMPase Li cell: -6%; HPGD block: 14µM*

What do the screens show for `CCCOc1ccc(C2C(C(=O)c3ccc(C)o3)=C(O)C(=O)N2Cc2cccnc2)cc1` (stereo unspecified)?
IMPase inh: -27; PNC inhibitor: 33; ALDH1A1 inh: inconclusive; 12-hLO inh: -4%; IMPase Li cell: 10µM*; HPGD block: -14%

Results for Cc1cccc(-c2nsc(SCC(=O)N3CCCC3)n2)c1 ?
IMPase inh: -1; PNC inhibitor: 0; ALDH1A1 inh: -8%; 12-hLO inh: -6%; IMPase Li cell: -8%[38.3 µM]; HPGD block: inconclusive
